Growth data for 12 molecules are collected here from PubChem BioAssay (NCI).

Common to all, as to experiment: NCI-60 one-dose screen, 48 h (100 = growth as untreated, 0 = no growth, -100 = all killed)
Common to all, as to conditions: 10 µM unless noted

For assay [1], the system named is HCT-15 colon.
The subject of assay [2] is HT29 colon.
The test system of assay [3] is SNB-75 CNS.
Assay [4] deals with SNB-19 CNS.
Assay [5] deals with U251 CNS.
The test system of assay [6] is PC-3 prostate.
The test system of assay [7] is SK-MEL-5 melanoma.
Assay [8] relates to UACC-62 melanoma.
The test system of assay [9] is LOX IMVI melanoma.
The subject of assay [10] is SK-MEL-28 melanoma.

This is part of a sample that, as a whole, favours compounds with a hit. Of some 83,000 tested, about 20% had one in any assay.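 Plates (96-well) were seeded with cells, treated with compound at one concentration, and incubated for 48 hours before percent growth was determined.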 Unmarked numbers belong to inactive results. The source made the active and inactive calls. The calls were made as follows: active = growth percent below 10; inactive = the rest.

For the molecule `OCCNC(Cc1ccccc1)c1ccc2c(c1)OCO2` (stereo not given), the growth in assay [1] was 100%; in assay [2], 73%; in assay [3] it was 108%; in assay [4], 106%; in assay [5] it was 92.9%; in [6], 73.1%. In addition, the growth is 101% in [7], 92.4% in assay [8], 93.5% in [9] and 109% in [10].
Regarding `CC(C)OC(=O)[C@H](C)NP(=O)(Oc1ccccc1)C1CCCN(O)C1=O` (stereo not given in full), the growth was 93.1% in assay [1]; 91.7% in assay [2]; 108% in [3]; 98.8% in assay [4]; 105% in assay [5]; 94.5% in assay [6]. Also, the growth in [7] is 99.2%; in assay [8] it was 71.8%; in assay [9] it was 85.3%; in [10] it was 52.2%.
`CC(=O)OC[C@]1(C)C=C2C(=O)[C@](C)(O)C3(CC3)C(C)=C2[C@H]1OC(=O)N(C)CCN(C)C(=O)OC(C)(C)C`: the growth is 3.65% (active) in assay [1]; 0.176% (active) in [2]; -15.1% (active) in assay [3]; 8.79% (active) in assay [4]; 4.09% (active) in assay [5]; -21.4% (active) in [6]. Further, the growth in [7] was -74.4% (active); in [8] it was -52% (active); in [9], -6.97% (active); in assay [10], -4.04% (active).
Take `CC[CH2][Sn]([Cl])([Cl])[CH2]CC`: the growth in [1] was 83.1%; in assay [2], 103%; in assay [3] it was 55.9%; in assay [4] it was 88.9%; in assay [5], 39.2%; in assay [6] it was 103%. Also, the growth in assay [7] was 86.4%; in assay [8], 60%; in [9], 27.6%; in assay [10] it was 69.2%.
Take `CCOC(=O)[C@@H](C)C[C@H](Cc1ccccc1)NC(=O)c1nc([C@@H](C[C@H](C(C)C)N(C)C(=O)[C@@H](NC(=O)[C@H]2CCCCN2C)C(C)C)OC(C)=O)sc1CCOCc1ccccc1`: the growth in assay [1] is -30.5% (active); in [2] it was -50.7% (active); in assay [3], -11.2% (active); in [4], 4.69% (active); in [5], -32.4% (active); in assay [6], 5.66% (active). In addition, the growth in [7] was -39.7% (active); in assay [8] it was 4.15% (active); in assay [9], -54.4% (active); in [10] it was -23.7% (active).
Take `CCOP(=O)(Cc1ccc(C#N)cc1)OCC`: the growth was 108% in assay [1]; 92.2% in [2]; 106% in assay [3]; 97.3% in assay [4]; 95.6% in assay [5]; 84.7% in [6]. The growth in assay [7] is 104%; in [8], 94.1%; in [9] it was 98.3%; in assay [10], 107%.
Take `COc1ccc(/C=C\c2cc(OC)c(OC)c(OC)c2)c(NS(=O)(=O)c2ccc(F)cc2)c1O`: the growth in assay [1] was 6.21% (active); in [2], 12.5%; in [3], 34.9%; in [4], 37.4%; in assay [5], 19.1%; in assay [6], 31.3%. Further, the growth in assay [7] was -28.4% (active); in assay [8], 40.1%; in assay [9], 19.3%; in assay [10], 63.2%.
Consider `COc1cc(C=Nc2cccc(Br)c2)ccc1N(CCCl)CCCl`, for which the growth in assay [1] is 82.4%; in [2] it was 63.4%; in assay [3], 69.1%; in assay [4], 91.9%; in assay [5], 73%; in assay [6], 68.4%. In addition, the growth in assay [7] was 86%; in assay [8], 76.1%; in assay [9] it was 68.7%; in assay [10] it was 116%.
Consider `CC(=O)OC1CCC2C3CCC4=C/C(=N/OC(=O)c5ccc(N(CCCl)CCCl)cc5)CCC4(C)C3CC(C)C12` (stereo not given), for which the growth in [1] was 71.6%; in assay [2], 46.8%; in assay [3] it was 70.5%; in [4], 62.9%; in assay [5], 59.3%; in assay [6], 77.1%. The growth in [7] was 67.5%; in assay [8], 72.5%; in assay [9], 15.5%; in assay [10], 108%.
For `COC[C@@H]1C[C@@]2(C)[C@@H](CC[C@@H]3[C@@H]2CC[C@@]2(C)[C@H]3CC[C@]2(C)O)CC1=O`, the growth was 94.8% in assay [1]; 83.4% in [2]; 90.4% in [3]; 113% in assay [4]; 93.7% in assay [5]; 96.8% in [6]. The growth in assay [7] is 106%; in [8], 100%; in assay [9], 95.2%; in assay [10], 96.4%.
With `O=NN1CCCc2cccc(O)c21`, the growth is 27.2% in assay [1]; 94.6% in assay [2]; 21.8% in [3]; 31% in assay [4]; 21.9% in [5]; 51.8% in assay [6]. For the same molecule, the growth in [7] is 19.9%; in assay [8] it was 26.7%; in assay [9], 23.9%; in assay [10], 67.2%.
On to `CC(=O)[O][Hg][O]C(C)=O`, for which the growth is 93.8% in [1]; 73.8% in assay [2]; 72.6% in assay [3]; 110% in assay [4]; 84.6% in [5]; 86.3% in assay [6]. Further, the growth in [7] was 102%; in [8] it was 97.2%; in assay [9], 70.9%; in [10] it was 106%.
